The supplement of paper PMC12297408
Counter-ions that a name gives are not always drawn. Screen size: about 1,300 compounds; about 40 (3%) showed activity. Only a selection was taken, and actives are over-represented in it overall. A number with no mark means an inactive call.

Test system: Plasmodium falciparum NF54/iGP1_RE9H ulg8 stage V gametocytes
Test: gametocyte viability (luciferase signal relative to DMSO control) (% of DMSO control); higher = less gametocytocidal activity, active = 50 or less
Settings: exposure time: 72 h
Method in brief: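 In 96-well plates holding nanolitre spots of compound (10 mM DMSO stocks), NF54/iGP1_RE9Hulg8 stage V gametocytes from day 12 were added at ~2.5% gametocytemia and 3% hematocrit in medium with 0.5% Albumax II, giving single wells at 10 µM or 1 µM. Incubation lasted 72 h at 37 °C. Each 90 µl sample then received 10 µl D-luciferin (30 mg/ml) before luminescence reading on an IVIS Lumina II, and viability was normalized to the mean of DMSO vehicle wells on the same plate.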

How did the gametocyte viability (concentration: 1 µM) turn out when `Nc1c2c(nc3ccccc13)CCCC2O` (racemic) [Hydroxytacrine maleate (R,S)] was run?
The gametocyte viability was 101.

What about the gametocyte viability (concentration: 10 µM) of the same compound?
The gametocyte viability was 93.6.

Which gametocyte viability (concentration: 1 µM) does the source give for `COc1cc2nc(N3CCN(C(=O)C4COc5ccccc5O4)CC3)nc(N)c2cc1OC` (stereo not drawn) [Doxazosin mesylate] here?
The gametocyte viability was 86.5.

And the gametocyte viability (concentration: 10 µM)?
The gametocyte viability was 63.2.

Which gametocyte viability (concentration: 1 µM) does the source give for `Clc1ccc(C(Cn2ccnc2)OCc2c(Cl)cccc2Cl)c(Cl)c1` (stereo not drawn) [Isoconazole] here?
The gametocyte viability was 91.2.

What about the gametocyte viability (concentration: 10 µM) of the same compound?
The gametocyte viability was 90.9.

Which results are given for `Oc1c(Cl)cc(Cl)c2cccnc12` [Chloroxine]?
gametocyte viability (concentration: 1 µM): 83.4; gametocyte viability (concentration: 10 µM): 84.2

What does the source list for `OCCN(CCO)c1nc(N2CCCCC2)c2nc(N(CCO)CCO)nc(N3CCCCC3)c2n1` [Dipyridamole]?
gametocyte viability (concentration: 1 µM): 64.1; gametocyte viability (concentration: 10 µM): 41.1 (active)

Which results are given for `CC(C)Nc1cccnc1N1CCN(C(=O)c2cc3cc(NS(C)(=O)=O)ccc3[nH]2)CC1` [Delavirdine]?
gametocyte viability (concentration: 1 µM): 92.5; gametocyte viability (concentration: 10 µM): 95.8

How did the gametocyte viability (concentration: 1 µM) turn out when `O=C1Cc2cc(CCN3CCN(c4nsc5ccccc45)CC3)c(Cl)cc2N1` [Ziprasidone  Hydrochloride] was run?
The gametocyte viability was 82.9.

And the gametocyte viability (concentration: 10 µM)?
Its gametocyte viability is 71.6.

Which results are given for `Fc1ccc(C(c2ccc(F)cc2)N2CCN(C/C=C/c3ccccc3)CC2)cc1` [Flunarizine dihydrochloride]?
gametocyte viability (concentration: 1 µM): 81.5; gametocyte viability (concentration: 10 µM): 95.1

How did the gametocyte viability (concentration: 1 µM) turn out when `CC(Oc1c(Cl)cccc1Cl)C1=NCCN1` (stereo not drawn) [Lofexidine] was run?
Its gametocyte viability is 92.5.

What about the gametocyte viability (concentration: 10 µM) of the same compound?
The gametocyte viability was 90.5.

What does the source list for `Clc1ccc2nsnc2c1NC1=NCCN1` [Tizanidine HCl]?
gametocyte viability (concentration: 1 µM): 93.4; gametocyte viability (concentration: 10 µM): 98.4

`CC(=O)OC[C@H]1O[C@@H]([S-])[C@H](OC(C)=O)[C@@H](OC(C)=O)[C@@H]1OC(C)=O.CCP(CC)CC.[Au+]` [Auranofin] was tested. Which gametocyte viability (concentration: 1 µM) did it give?
The gametocyte viability was 82.6.

What about the gametocyte viability (concentration: 10 µM) of the same compound?
Its gametocyte viability is 3.03 (active).

How did the gametocyte viability (concentration: 1 µM) turn out when `Nc1nc(CC(=O)Nc2ccc(CCNC[C@H](O)c3ccccc3)cc2)cs1` [Mirabegron] was run?
The gametocyte viability was 91.9.

What about the gametocyte viability (concentration: 10 µM) of the same compound?
Its gametocyte viability is 90.8.

`CCN(CC)CCOc1ccc(C(=C(Cl)c2ccccc2)c2ccccc2)cc1` [Clomiphene citrate (Z,E)] was tested. Which gametocyte viability (concentration: 1 µM) did it give?
Its gametocyte viability is 82.4.

What about the gametocyte viability (concentration: 10 µM) of the same compound?
Its gametocyte viability is 95.2.

With `C[C@H]1[C@H](NC(=O)/C(=N\OC(C)(C)C(=O)O)c2csc(N)n2)C(=O)N1S(=O)(=O)O` [Aztreonam] as the compound, how does the gametocyte viability (concentration: 1 µM) read?
The gametocyte viability was 96.9.

And the gametocyte viability (concentration: 10 µM)?
The gametocyte viability was 96.

Which results are given for `CN(C)CC/C=C1/c2ccccc2COc2ccc(CC(=O)O)cc21` [Olopatadine hydrochloride]?
gametocyte viability (concentration: 1 µM): 77.9; gametocyte viability (concentration: 10 µM): 86.5

What does the source list for `C[C@]12CC[C@@H]3c4ccc(O)cc4CC[C@H]3[C@@H]1CCC2=O` [Estrone]?
gametocyte viability (concentration: 1 µM): 99.2; gametocyte viability (concentration: 10 µM): 96.4

How did the gametocyte viability (concentration: 1 µM) turn out when `C=C1c2c(Cl)ccc(O)c2C(O)=C2C(=O)[C@]3(O)C(O)=C(C(N)=O)C(=O)[C@@H](N(C)C)[C@@H]3[C@@H](O)[C@H]12.O=C(O)c1cc(S(=O)(=O)O)ccc1O` [Meclocycline sulfosalicylate] was run?
Its gametocyte viability is 80.9.

What about the gametocyte viability (concentration: 10 µM) of the same compound?
Its gametocyte viability is 83.5.

With `CN1CCN(CCCN2c3ccccc3Sc3ccc(C(F)(F)F)cc32)CC1` [Trifluoperazine dihydrochloride] as the compound, how does the gametocyte viability (concentration: 1 µM) read?
Its gametocyte viability is 82.8.

And the gametocyte viability (concentration: 10 µM)?
The gametocyte viability was 46.8 (active).

Which gametocyte viability (concentration: 1 µM) does the source give for `NC1CCN(c2nc3c(cc2F)c(=O)c(C(=O)O)cn3-c2ccc(F)cc2F)C1` (stereo not drawn) [Tosufloxacin hydrochloride] here?
Its gametocyte viability is 78.5.

And the gametocyte viability (concentration: 10 µM)?
Its gametocyte viability is 86.9.
